The record followed here is PubChem BioAssay (NCI).

Holding throughout (assay): NCI-60 one-dose screen, 48 h (100 = growth as untreated, 0 = no growth, -100 = all killed)
Assay [1] has as its system HCT-15 colon. The note with it: 10 µM unless noted.
In assay [2] the test system is HT29 colon. The note with it: 10 µM unless noted.
Assay [3] concerns SNB-75 CNS. The note with it: 10 µM unless noted.
The subject of assay [4] is SNB-19 CNS. The note with it: 10 µM unless noted.
For assay [5], the system named is U251 CNS. The note with it: 10 µM unless noted.
Assay [6] has as its system PC-3 prostate. The note with it: 10 µM unless noted.
The subject of assay [7] is SK-MEL-5 melanoma. The note with it: 10 µM unless noted.
The test system of assay [8] is UACC-62 melanoma. The note with it: 10 µM unless noted.
The subject of assay [9] is LOX IMVI melanoma. The note with it: 10 µM unless noted.
For assay [10], the system named is SK-MEL-28 melanoma. The note with it: 10 µM unless noted.
Assay [11] concerns SK-MEL-2 melanoma. The note with it: 10 µM unless noted.
Assay [12] relates to EKVX NSCLC. The note with it: 10 µM.
Assay [13] has as its system SN12C renal. The note with it: 10 µM unless noted.
The subject of assay [14] is UO-31 renal. The note with it: 10 µM unless noted.
The test system of assay [15] is TK-10 renal. The note with it: 10 µM unless noted.
The test system of assay [16] is ACHN renal. The note with it: 10 µM unless noted.
Assay [17] relates to CAKI-1 renal. The note with it: 10 µM unless noted.
In assay [18] the test system is A498 renal. The note with it: 10 µM unless noted.
For assay [19], the system named is CCRF-CEM leukemia. The note with it: 10 µM.
The test system of assay [20] is MOLT-4 leukemia. The note with it: 10 µM unless noted.

Each structure is given as a SMILES string. The panel holds about 83,000 compounds, 20% with a hit somewhere; the sample as a whole holds those more often.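 Method: cells in 96-well plates; compound added at one concentration; 48 h incubation; percent growth measured; values under 10 scored active.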 Unmarked numbers belong to inactive results. Calls of active or inactive are those of the source.

For `O=C(Nc1cccc(Cn2c(=O)[nH]c3ccc(Oc4ncccn4)cc3c2=O)c1)c1cccc(F)c1`, the growth is 83% in [1]; 75.7% in assay [2]; 75% in assay [3]; 72.6% in [4]; 82.3% in [5]; 64.3% in [6]. Moreover, the growth in [7] was 65.5%; in [8] it was 58.4%; in [9] it was 86%; in assay [10] it was 93.8%; in assay [11], 74.3%; in assay [12], 78.6%. For the same compound, the growth in assay [13] was 78%; in assay [14], 58.9%; in assay [15] it was 81%; in assay [16], 80.9%; in assay [17] it was 89%; in [18] it was 66%. Besides, the growth in assay [19] was 75.7%; in assay [20] it was 54.7%.

Take `COc1cc(NC(=O)CSc2nc3ccc(Cl)cc3c(=O)n2-c2ccc(F)cc2)cc(OC)c1OC`: the growth is 84.5% in assay [1]; 97.9% in [2]; 72.6% in assay [3]; 82.2% in [4]; 82.1% in assay [5]; 73% in [6]. The growth in [7] is 73.9%; in assay [8] it was 71.3%; in assay [9], 73.5%; in assay [10], 95.4%; in assay [11], 92.6%; in assay [12] it was 67.8%. The growth in assay [13] was 78.7%; in [14] it was 40.6%; in [15] it was 97.8%; in assay [16], 85.6%; in [17], 71.5%; in [18] it was 34.8%. For the same compound, the growth in assay [19] was 94%; in assay [20] it was 61.8%.

Turning to `CCOC(=O)c1cc(-c2ccc(OC)cc2)[nH]c1NNC(=O)CCOC`, the growth in [1] was 111%; in assay [2] it was 112%; in assay [3], 106%; in assay [4] it was 103%; in assay [5], 101%; in assay [6], 93.2%. The growth was 99.3% in [7]; 93.6% in assay [8]; 94.8% in [9]; 114% in assay [10]; 103% in assay [11]; 101% in assay [12]. Also, the growth was 107% in [13]; 77% in [14]; 63.7% in assay [15]; 107% in assay [16]; 88.8% in assay [17]; 77.8% in [18]. Also, the growth in [20] is 58.1%.

As for `COc1ccc(-c2cc(C#N)c(NNC(C)=O)[nH]2)cc1`, the growth in assay [1] is 117%; in assay [2], 105%; in [3] it was 119%; in assay [4], 125%; in assay [5], 102%; in assay [6] it was 115%. Further, the growth in assay [7] was 105%; in assay [8] it was 103%; in assay [9], 103%; in [10], 115%; in assay [11], 102%; in assay [12] it was 112%. Also, the growth in assay [13] was 113%; in assay [14] it was 96.2%; in assay [15], 95.7%; in assay [16], 103%; in assay [17], 107%; in assay [18], 123%. For the same compound, the growth in [19] was -0.558% (active); in [20], 46%.

Regarding `Nc1ccc(S(=O)(=O)Nc2cc(F)cc(F)c2)cc1`, the growth in assay [1] is 105%; in assay [2], 102%; in [3], 92.8%; in assay [4], 104%; in [5] it was 98.1%; in assay [6], 109%. Moreover, the growth in assay [7] was 106%; in assay [8], 88.3%; in assay [9], 91.5%; in [10] it was 120%; in [11] it was 94.5%; in [12], 80.4%. Moreover, the growth in [13] was 105%; in assay [14], 85.4%; in [15] it was 112%; in assay [16] it was 98.7%; in assay [17], 100%; in assay [18], 95%. The growth was 93.4% in assay [19] and 72.7% in [20].

As for `Brc1c(-c2ccncc2)nc2n1CCS2`, the growth in assay [1] is 105%; in assay [2], 87%; in [3], 101%; in assay [4], 103%; in [5], 91.3%; in assay [6], 84.5%. The growth in [7] was 103%; in assay [8] it was 84.4%; in assay [9], 89.4%; in assay [10], 93.5%; in assay [11] it was 92.7%; in assay [12], 110%. In addition, the growth is 91.7% in assay [13]; 94.5% in [14]; 97.5% in assay [15]; 87.7% in [16]; 90.2% in [17]; 77.6% in assay [18]. The growth is -8.76% (active) in [19] and 87.3% in assay [20].
